PTHR1 ag: activates the human parathyroid hormone receptor PTHR1; Q03431; 0.075% of 410,000 active; Potency, µM (highest dose often 115 µM), usual class: activators; AID 743266; HEK293 GP2 PTHR1 cells, GloSensor cAMP luminescence, 1 h; also: nearly all actives have a fitted effect of over 55% in size
Target sequence (Q03431 whole entry, looked up): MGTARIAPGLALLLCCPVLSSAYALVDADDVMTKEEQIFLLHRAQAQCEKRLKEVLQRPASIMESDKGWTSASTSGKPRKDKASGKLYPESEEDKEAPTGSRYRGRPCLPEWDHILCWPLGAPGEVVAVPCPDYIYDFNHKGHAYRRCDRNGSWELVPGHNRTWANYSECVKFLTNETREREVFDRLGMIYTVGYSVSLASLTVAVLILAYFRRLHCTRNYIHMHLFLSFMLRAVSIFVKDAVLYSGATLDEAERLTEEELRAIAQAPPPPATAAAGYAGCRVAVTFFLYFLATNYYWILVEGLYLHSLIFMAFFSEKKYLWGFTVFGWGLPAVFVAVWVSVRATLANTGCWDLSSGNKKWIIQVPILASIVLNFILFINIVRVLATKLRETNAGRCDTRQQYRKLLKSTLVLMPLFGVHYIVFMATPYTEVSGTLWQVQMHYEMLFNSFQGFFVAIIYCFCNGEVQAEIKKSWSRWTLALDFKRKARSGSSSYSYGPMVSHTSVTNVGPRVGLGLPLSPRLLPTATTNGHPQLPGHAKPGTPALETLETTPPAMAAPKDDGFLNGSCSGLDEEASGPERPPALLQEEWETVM
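HEK-293-derived GP2 cells expressing PTHR1 and a GloSensor cAMP reporter, 3,000/well, plated overnight, given luciferin plus IBMX (each 0.5 mM as added) for 1 h at 37 °C, then compound for 1 h at 37 °C. Luminescence was read after 15 min at room temperature.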
GRP78 ERSR act: ER stress response induction in glioma; U87-MG GRP78 promoter luciferase reporter, 16 h; Potency, µM, actives largely listed as activators; 0.02% of 420,000 active; AID 602332; also: series mostly up to about 76 µM; nearly all actives have a fitted effect of over 35% in size
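Stably transfected U87-MG glioma cells carrying a GRP78-based luciferase sensor; 16 h compound incubation. Luminescence end-point read 10 min after Bright-Glo addition at room temperature.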
GLP-1R inv ag: acts as inverse agonist at human GLP-1 receptor | 1.6% of 410,000 active | HEK293 GLP-1R CRE-luciferase, luminescence, 24 h; GLP-1R form is constitutively active | Potency, µM (series often up to 38.3 µM), hits mostly inhibitors | AID 624417 | P43220; also: nearly all actives have a fitted effect of over 55% in size
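Seeding at 200 cells/uL, 12 h culture, 24 hr compound treatment, then luciferase reagent and a luminescence read; cells are HEK293 stably expressing a constitutively active GLP-1R plus cAMP-responsive luciferase.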
GLS inhibitor: inhibitors of human glutaminase (GLS). 0.21% of 410,000 active. O94925. GLS enzymatic activity, qHTS titration. Potency, µM (series often up to 45.5 µM), hits mostly inhibitors
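Glutamate formation by hKGA was monitored fluorometrically using coupled glutamate oxidase, HRP and Amplex Red. Substrate was added as 1 mM L-glutamine solution; incubation was 30 min at RT after an initial read.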
ALOX12 inh: inhibitors of human 12S-lipoxygenase ALOX12; Potency, µM (titrated, usually from 108 µM), usual class: inhibitors; P18054; AID 1671190; purified 12hLO, xylenol orange hydroperoxide absorbance; 1.1% of 580,000 active
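Hydroperoxide product was detected by ferrous iron/xylenol orange as the 573 to 405 nm absorbance ratio. Arachidonic acid at 40 uM (final) was turned over for 30 min at room temperature by 150 nM human 12hLO, pH 7.0 Hepes buffer, after 15 min compound preincubation.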
GLP1R ag: GLP-1 receptor (human) agonism; AID 624172; 0.007% of 380,000 active; HEK293 GLP-1R CRE-luciferase, luminescence, 4-6 h; cells express a hypersensitive GLP-1R form; P43220; Potency, µM (doses to about 45.6 µM), most hits filed as activators
Numbers stand for hits; . = inactive; ? = inconclusive; / = no result shown; ! = not active in a repeat. Hits are enriched below; roughly 2.3% of the tested compounds scored in any of these assays. Calls follow the shape of the dose curve; as a rule, active = well fitted curve in the direction sought with a large enough effect; inconclusive = small, poorly fitted or top-dose-only effect, or another doubt; inactive = no such curve, though single readings can be large; an effect the other way counts as inactive or inconclusive.

SMILES	PTHR1 ag	GRP78 ERSR act	GLP-1R inv ag	GLS inhibitor	ALOX12 inh	GLP1R ag
Cc1cc(Cl)ccc1C1=CC(=O)C[C@H](c2ccc(F)cc2)C1	.	.	11µM	.	.	.
COCC(C)N(C)C(=O)c1ccc2c(c1)NC(=O)CS2 (configuration not stated)	/	/	/	/	.	/
Cc1ccnc(SCCCn2c(Br)nc3c2c(=O)[nH]c(=O)n3C)n1	/	/	/	/	.	/
Cc1cc(OCC(O)CN2CCN(c3ccccn3)CC2)cc(C)c1Cl (configuration not stated)	.	.	11µM	.	?	.
CCOC(=O)C1=C(CN(CC)Cc2ccccc2)NC(=O)NC1c1ccc(Cl)cc1 (configuration not stated)	.	.	10µM	.	22µM!	.
Fc1ccc2c(c1)nc1n2[C@@H](CNC2CCCCC2)COC1	/	/	/	/	.	/
Cc1ccc(-c2noc(CSc3nnc4ccccn34)n2)cc1	/	/	/	/	.	/
Cc1ccc(/C=C/C(=O)c2ccccc(=O)c2O)c(C)c1	.	.	?	.	32µM	.
CCCc1c(C(=O)OCC)nnc2c(-c3ccc(Br)cc3)c(C)nn12	/	/	/	/	.	/
O=C(CSc1n[nH]c(-c2ccccc2)n1)c1ccc(O)c(O)c1	.	.	.	.	2.5µM	.
COc1cccc(-c2ccc(=O)n(CC(=O)Nc3cc(Cl)c(OC)cc3OC)n2)c1	/	/	/	/	.	/
CCOc1ccc(OCCC(=O)OCC(=O)Nc2c(C)cc(C)cc2Cl)cc1	/	/	/	/	.	/
Cc1cccc(-c2ocnc2C(=O)Nc2ccccc2NC(=O)c2ccccn2)c1	.	.	0.501µM	.	.	.
COCCn1c(SCC#N)nnc1-c1ccc(Cl)cc1	/	/	/	/	.	/
COc1cc(/C=N/Nc2ccccc2C(F)(F)F)ccc1O	.	.	?	.	?	.
CCN1/C(=C\C(=S)Nc2ccccc2)Sc2ccccc21	.	.	?	.	32µM	.
COC(=O)C1=CN(Cc2ccc(F)cc2)C=C(C(=O)OC)C1c1cc(OC)c(OC)c(OC)c1	.	.	.	.	.	.
CC(C)C(=O)Nc1c(C(=O)Nc2cccc(F)c2)oc2ccccc12	/	/	/	/	.	/
COc1ccc(NC(=O)c2cccc(F)c2)cc1Cl	.	.	?	.	.	.
CC(C)(C)c1cc(Cl)ccc1OCCOCCN1CCCC1	.	.	?	.	?	.
Cc1cc(C)[n+](C)c2ccccc12	/	.	/	/	/	/
CCOC(=O)N1CCN(CC(=O)Nc2c(C(=O)OC)[nH]c3cc(C)ccc23)CC1	.	.	.	.	.	.
O=C(NCCCCNC(=O)c1ccccc1Cl)c1ccccc1Cl	.	.	.	.	?	.
CC(CCc1ccccc1)NC(=O)N1CCN(S(=O)(=O)c2ccccc2C#N)CC1 (configuration not stated)	/	/	/	/	.	/
CC(=O)Oc1c(C)c(OC(C)=O)c2c(c1C(C)=O)OC1CC(=O)C(C(C)=O)=C(O)C21C (configuration not stated)	.	.	?	.	28µM	.
SMILES	PTHR1 ag	GRP78 ERSR act	GLP-1R inv ag	GLS inhibitor	ALOX12 inh	GLP1R ag
NC(=O)N1CCC2(CC1)NC(=O)N(c1ccccc1)N2	.	.	?	.	?	.
Cn1nc(-c2ccccn2)nc2c(=O)n(C)c(=O)nc1-2	.	.	3.2µM	.	?	.
COCCNC(=O)CSc1cc(C(=O)NC2CC2)c2ccccc2n1	/	/	/	/	.	/
CCCc1ccc(C2C3=C(CC(C)(C)CC3=O)NC3=C2C(=O)c2ccccc23)cc1 (configuration not stated)	.	.	?	.	25µM!	.
COc1ccccc1NC(=O)C(=O)Nc1ccccn1	.	.	.	.	.	.
Cc1ccc(NC(=O)c2nccnc2N)cc1I	/	/	/	/	.	/
COc1ccc(OCC(O)CNCCOc2ccccc2OC)c(C(C)(C)C)c1 (configuration not stated)	.	.	13µM	.	?	.
O=S(=O)(c1ccc(F)cc1)N1CCN(C23CC4CC(CC(C4)C2)C3)CC1	/	/	/	/	.	/
COc1ccc(OCC(=O)Nc2ccc3c(=O)c4cccc(F)c4oc3c2)cc1	/	/	/	/	.	/
O=C(Nc1ccc2c(c1)OCCO2)C(C1CC1)n1c(=O)c(-c2cc3ccccc3[nH]2)nc2ccccc21 (configuration not stated)	.	/	11.2µM	/	?	/
CC(C)CC1C(=O)N(Cc2cn(Cc3ccco3)nn2)CCS(=O)(=O)N1Cc1ccc(-c2cccc(CO)c2)cc1 (configuration not stated)	.	.	?	.	22µM	.
CSCCC(NS(=O)(=O)c1cccs1)C(=O)Nc1ccc(C)c(Cl)c1 (configuration not stated)	.	.	.	.	50µM	/
O=c1cc(-c2cccc(F)c2)oc2ccc(Cl)cc12	/	/	/	/	.	/
COCCn1c2c(c(=O)[nH]c1=O)C(c1ccccc1C)C1=C(N2)c2ccccc2C1=O (configuration not stated)	/	/	/	/	.	/
Fc1ccc(C(c2nnnn2CCc2ccccc2)N2CCCc3ccccc32)cc1 (configuration not stated)	.	.	2.8µM	.	.	.
COc1ccc(NC(C)C(=O)Nc2ccc(C(C)(C)C)cc2)cc1Cl (configuration not stated)	.	.	4.5µM	.	.	.
O=C(Nc1ccccc1-c1ccccc1)C12CC3CC(CC(C3)C1)C2	.	.	2µM	.	.	.
N=c1c2c(-c3ccccc3)c(-c3ccccc3)n(Cc3ccccc3)c2ncn1CCCn1ccnc1	.	.	7.9µM	.	.	.
COc1ccccc1N1CCN(C(c2ccccc2)c2nnnn2CCc2ccccc2)CC1 (configuration not stated)	.	.	11µM	.	?	.
O=C(Cn1nc(-c2cccs2)c2ccccc2c1=O)NCCc1ccc(F)cc1	/	/	/	/	.	/
CCn1c(SCc2ccccc2)nnc1C1CCCCC1	.	.	4µM	.	.	.
CCNc1nc(-c2ccc(Br)cc2)cs1	/	/	/	/	.	/
O=C(NCC(=O)N1CCN(C(c2ccccc2)c2ccccc2)CC1)c1ccccc1F	.	.	8.91µM	.	.	.
CCn1c(CNc2ccc(Cl)cc2)nnc1SCc1ccccc1	.	.	11µM	.	.	.
CCc1cc(-c2n[nH]c(C)c2-c2ccccc2Cl)c(O)cc1OC	?	.	?	.	40µM	.
COCCCNC(=O)/C(C#N)=C/c1ccc(OCC(=O)O)c(OC)c1	.	.	.	10µM	.	.
Cc1ccc(-c2csc(N)c2C#N)c(C)c1	/	/	/	/	22.4µM	/
CCCCn1cnc2c(c(-c3ccccc3)c(-c3ccccc3)n2Cc2ccco2)c1=N	.	.	?	.	?	.
CC(C)c1ccc(/C=C(/C#N)C(=O)Nc2cccc3ncccc23)cc1	/	/	/	/	15.8µM	/
ON=C1c2ccccc2-c2ccc(Br)cc21	.	.	.	.	.	.

Compound activity as filed in PubChem.
